Records with an inconclusive call do not appear. The source made the active and inactive calls. Calls come from the whole dose curve; as a rule, active = well fitted cell-killing curve with a large enough effect; inconclusive = small, poorly fitted or top-dose-only effect, or effect the other way; inactive = flat fitted curve, though single readings scatter. Where a SMILES comes first, the peptide text is derived from it. [ ]: non-standard residue; d: D form. The star is where a group is joined. AFC = O=c1cc(C(F)(F)F)c2ccc(N*)cc2o1
Key:
Assay in all cases: Primary qHTS to identify gynecologic anti-cancer compounds using libraries of approved drugs and bioactive compounds (AID 1345084); note: nearly all actives have a fitted effect of over 55% in size
Hek293T = conditions: Gynecologic cancer cell panel viability, ATPlite luminescence, 48 h, control line for the selectivity index; series mostly up to 57.5 µM
Summary of the method: (§1)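 In this quantitative HTS, cell killing is estimated from loss of ATP-dependent luciferase light. Cells see five compound concentrations over a 48 h exposure.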

JEG-3 = conditions: Gynecologic cancer cell panel viability, ATPlite luminescence, 48 h; series mostly up to 57.5 µM
Summary of the method: as §1

OV90 = conditions: Gynecologic cancer cell panel viability, ATPlite luminescence, 48 h; series mostly up to 57.5 µM
Summary of the method: as §1

PA-1 = conditions: Gynecologic cancer cell panel viability, ATPlite luminescence, 48 h; series mostly up to 57.5 µM
Summary of the method: as §1

SKOV3 = conditions: Gynecologic cancer cell panel viability, ATPlite luminescence, 48 h; series mostly up to 57.5 µM
Summary of the method: as §1

Tov-21-G = conditions: Gynecologic cancer cell panel viability, ATPlite luminescence, 48 h; series mostly up to 57.5 µM
Summary of the method: as §1

Tov112D = conditions: Gynecologic cancer cell panel viability, ATPlite luminescence, 48 h; series mostly up to 57.5 µM
Summary of the method: as §1
% is set by controls: 0 for no effect and ±100 for the full control effect.

C[C@@H]1C(=O)O[C@H]2CC34[C@H]5C[C@@H](C(C)(C)C)C36[C@@H](OC(=O)[C@@H]6O)O[C@@]4(C(=O)O5)[C@]21O (stereo partly specified)
inactive: Potency (Hek293T) | Potency (JEG-3) | Potency (OV90) | Potency (PA-1) | Potency (SKOV3) | Potency (Tov-21-G) | Potency (Tov112D)

CC(=O)OC[C@]1(O)[C@H]2[C@H](OC(=O)CC(C)C)OC=C(CO[C@@H]3O[C@H](CO)[C@@H](O)[C@H](O)[C@H]3O)[C@H]2C[C@@H]1O
inactive: Potency (Hek293T) | Potency (JEG-3) | Potency (OV90) | Potency (PA-1) | Potency (SKOV3) | Potency (Tov-21-G) | Potency (Tov112D)

CC(=O)c1c(O)cc2cccc3c2c1CC(C)(O)O3 (stereo unspecified)
inactive: Potency (Hek293T) | Potency (JEG-3) | Potency (OV90) | Potency (PA-1) | Potency (SKOV3) | Potency (Tov-21-G) | Potency (Tov112D)

CNC(=O)COC(=O)NCCC1CCN(c2cccc(C)n2)CC1
inactive: Potency (Hek293T) | Potency (JEG-3) | Potency (OV90) | Potency (PA-1) | Potency (SKOV3) | Potency (Tov-21-G) | Potency (Tov112D)

CC(=O)NC(CCC(=O)O)C(=O)NCCc1ccc(O)cc1 (stereo unspecified)
inactive: Potency (Hek293T) | Potency (JEG-3) | Potency (OV90) | Potency (PA-1) | Potency (SKOV3) | Potency (Tov-21-G) | Potency (Tov112D)

C=C1C[C@]23C[C@H]1CC[C@H]2[C@]1(C)CCC[C@@]2(CO)C(=O)O[C@H]([C@H]21)[C@@H]3O
inactive: Potency (Hek293T) | Potency (JEG-3) | Potency (OV90) | Potency (PA-1) | Potency (SKOV3) | Potency (Tov-21-G) | Potency (Tov112D)

C[C@@H]1CC[C@]2(C(=O)O[C@@H]3O[C@H](CO)[C@@H](O)[C@H](O)[C@H]3O)CC[C@]3(C)C(=CCC4[C@@]5(C)C[C@@H](O)[C@H](O)C(C)(C)C5CC[C@]43C)C2[C@]1(C)O (stereo partly specified)
inactive: Potency (Hek293T) | Potency (JEG-3) | Potency (OV90) | Potency (PA-1) | Potency (SKOV3) | Potency (Tov-21-G) | Potency (Tov112D)

CC1C/C=C/C=C\CCCCC(O)C/C=C/C(=O)O1 (stereo unspecified)
inactive: Potency (Hek293T) | Potency (JEG-3) | Potency (OV90) | Potency (PA-1) | Potency (SKOV3) | Potency (Tov-21-G) | Potency (Tov112D)

CC(=O)O[C@@H]1[C@@H](OC(=O)/C=C/c2ccccc2)[C@H](C)O[C@@H](O[C@H]2[C@@H]3C=CO[C@@H](O[C@@H]4O[C@H](CO)[C@@H](O)[C@H](O)[C@H]4O)[C@@H]3[C@@]3(CO)O[C@@H]23)[C@@H]1OC(C)=O
inactive: Potency (Hek293T) | Potency (JEG-3) | Potency (OV90) | Potency (PA-1) | Potency (SKOV3) | Potency (Tov-21-G) | Potency (Tov112D)

CC(C)(C)NCc1cc(Nc2ccnc3cc(Cl)ccc23)c2c(c1O)CCCC2
inactive: activity change, negative = cytotoxicity (Hek293T) -0.834% [at 0.462 µM] | activity change, negative = cytotoxicity (JEG-3) 2.67% [at 0.462 µM] | activity change, negative = cytotoxicity (OV90) 12.6% [at 0.462 µM] | activity change, negative = cytotoxicity (PA-1) 0.938% [at 0.462 µM] | activity change, negative = cytotoxicity (SKOV3) 4.41% [at 0.462 µM] | activity change, negative = cytotoxicity (Tov-21-G) 8.34% [at 0.462 µM] | activity change, negative = cytotoxicity (Tov112D) 20.2% [at 0.462 µM]

COc1cc2c(cc1OC)CN(C(=O)[C@@H](NCc1ccncc1)C(C)(C)C)CC2
inactive: Potency (Hek293T) | Potency (JEG-3) | Potency (OV90) | Potency (PA-1) | Potency (SKOV3) | Potency (Tov-21-G) | Potency (Tov112D)

CC(=O)N[C@@H](CC(C)C)C(=O)N[C@@H](CCC(=O)O)C(=O)N[C@@H](CCC(=O)O)C(=O)N[C@@H](CC(=O)O)C(=O)Nc1ccc2c(C(F)(F)F)cc(=O)oc2c1 (Ac-LEED-{AFC})
inactive: Potency (Hek293T) | Potency (JEG-3) | Potency (OV90) | Potency (PA-1) | Potency (SKOV3) | Potency (Tov-21-G) | Potency (Tov112D)

C=C1CC2C3(C)C(OC(C)=O)CC(=O)OC(C)(C)C3C(O)C(OC(C)=O)C2(C)C2C(=O)OC(C)C(=O)C12C (stereo unspecified)
inactive: Potency (Hek293T) | Potency (JEG-3) | Potency (OV90) | Potency (PA-1) | Potency (SKOV3) | Potency (Tov-21-G) | Potency (Tov112D)

O=C1CC(c2ccc([N+](=O)[O-])cc2)=NN1c1ccccc1
inactive: Potency (Hek293T) | Potency (JEG-3) | Potency (OV90) | Potency (PA-1) | Potency (SKOV3) | Potency (Tov-21-G) | Potency (Tov112D)

C=C(C)[C@H]1C[C@@H](O)C(=C)CC[C@@H](O)C(=C)[C@@H](O)C1
inactive: Potency (Hek293T) | Potency (JEG-3) | Potency (OV90) | Potency (PA-1) | Potency (SKOV3) | Potency (Tov-21-G) | Potency (Tov112D)

CC(C)(O)c1ccc2c(c1)C(=O)CC1[C@](C)(CO)CCC[C@]21C (stereo partly specified)
inactive: Potency (Hek293T) | Potency (JEG-3) | Potency (OV90) | Potency (PA-1) | Potency (SKOV3) | Potency (Tov-21-G) | Potency (Tov112D)

CC(=O)N[C@H](Cc1ccc(O)cc1)C(=O)N[C@H](CCCN=C(N)N)C(=O)N[C@H](Cc1ccccc1)C(N)=O (Ac-[dY]-[dR]-[dF]-NH2)
inactive: Potency (Hek293T) | Potency (JEG-3) | Potency (OV90) | Potency (PA-1) | Potency (SKOV3) | Potency (Tov-21-G) | Potency (Tov112D)

CC(=O)O[C@@H]1C[C@]2(C)[C@@]3(CCC4[C@@]5(C)CC[C@H](O[C@@H]6O[C@H](C(=O)O)[C@@H](O)[C@H](O[C@@H]7O[C@H](CO)[C@H](O)[C@H](O)[C@H]7O[C@@H]7O[C@@H](C)[C@H](O)[C@@H](O)[C@H]7O[C@@H]7OC[C@](O)(CO)[C@H]7O)[C@H]6O[C@@H]6O[C@H](CO)[C@H](O)[C@H](O)[C@H]6O)C(C)(C)C5CC[C@]42C)O[C@@H](O)[C@]12C3CC(C)(C)[C@@H](OC(=O)/C=C/c1ccc(O)c(O)c1)[C@@H]2OC(=O)/C=C/c1ccccc1 (stereo partly specified)
inactive: activity change, negative = cytotoxicity (Hek293T) 0.066% [at 6.55 µM] | activity change, negative = cytotoxicity (JEG-3) -2.17% [at 6.55 µM] | activity change, negative = cytotoxicity (OV90) -7.75% [at 6.55 µM] | activity change, negative = cytotoxicity (PA-1) 24% [at 6.55 µM] | activity change, negative = cytotoxicity (SKOV3) 3.32% [at 6.55 µM] | activity change, negative = cytotoxicity (Tov-21-G) 17% [at 6.55 µM] | activity change, negative = cytotoxicity (Tov112D) 6.15% [at 6.55 µM]

— PubChem BioAssay (NCATS)
